Compound activity from PubChem.
POLK inh: qHTS for Inhibitors of Polymerase Kappa | Potency, µM (titrated, usually from 107 µM), without a hit: at the top dose activity, negative = inhibition, hits mostly inhibitors | 400,000 compounds, 0.53% hits | AID 588579, 2011 | DNA polymerase kappa (Homo sapiens), Q9UBT6 | purified Pol kappa, fluorescent DNA synthesis assay, 10 min; further: on the % scale 0 is the no-effect control and ±100 the full control effect
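Here, compound and 10 nM enzyme are combined for 15 min at room temperature; adding 50 nM substrate (final) starts DNA synthesis, tracked by fluorescence at 0 and 10 min against buffer-only wells.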
WRN inhibitor: qHTS for Inhibitors of WRN Helicase. 360,000 compounds, 0.46% hits. AID 651768, 2012. Potency, µM (highest dose often 114 µM), for inactives: at the highest dose activity change, negative = inhibition, actives largely listed as inhibitors. WRN helicase unwinding, fluorescent forked duplex, kinetic. Bifunctional 3'-5' exonuclease/ATP-dependent helicase WRN (Homo sapiens), Q14191; further: on the % scale 0 is the no-effect control and ±100 the full control effect; nearly all actives have a fitted effect of over 55% in size
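WRN at 20 nM final was preincubated with compound for 15 min at room temperature; reaction started with 100 nM forked duplex oligonucleotide carrying fluorophore and quencher plus 2 mM ATP (final). Unwinding followed kinetically by red fluorescence (ex 525/em 598 nm).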
Pol beta inh: qHTS Assay for Inhibitors of DNA Polymerase Beta | P06746 | 340,000 compounds, 1.3% hits | Pol beta primer extension/strand displacement, fluorescence kinetic | Potency, µM (top dose mostly 114 µM), for the others: at the highest dose activity change, negative = inhibition, most hits filed as inhibitors | AID 485314, 2010; further: on the % scale 0 is the no-effect control and ±100 the full control effect
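Enzyme-only controls used 10 nM Pol beta; buffer lacking enzyme served as negative control. Compound preincubated 15 min, then 50 nM substrate added; 0 and 10 min reads at room temperature.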
FEN1 inhibitor: qHTS Assay for the Inhibitors of Human Flap endonuclease 1 (FEN1); AID 588795, 2011; Recombinant FEN1 flap cleavage, fluorescence, 15 min; 390,000 compounds, 0.35% hits; P39748; Potency, µM (titrated, usually from 114 µM), for the others: at the top dose activity change, negative = inhibition, usual class: inhibitors; further: on the % scale 0 is the no-effect control and ±100 the full control effect; nearly all actives have a fitted effect of over 65% in size
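Enzyme 10 nM, 15 min RT preincubation with compound; start with substrate 50 nM final; reads at 0 and 15 min; qHTS titration, four-parameter Hill fit.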
POLI inh: qHTS for Inhibitors of Polymerase Iota; AID 588590, 2011; DNA polymerase iota (Homo sapiens), Q9UNA4; 390,000 compounds, 1% hits; Pol iota fluorescent replication assay, 10 min; Potency, µM (highest dose often 115 µM), for the others: at the top dose activity, negative = inhibition, hits mostly inhibitors
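Pol iota at 10 nM preincubated 15 min with compounds at room temperature; reaction started with fluorescent substrate, 50 nM final. Fluorescence read kinetically at 0 and 10 min; buffer-only wells as negative control.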
Pol eta inh: qHTS for Inhibitors of Polymerase Eta. recombinant Pol eta, fluorescent DNA replication assay. Potency, µM (highest dose often 114 µM), inactives show at the top dose activity change, negative = inhibition, most hits filed as inhibitors. 390,000 compounds, 1.2% hits. AID 588591, 2011; further: on the % scale 0 is the no-effect control and ±100 the full control effect
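Pol eta at 10 nM preincubated with compounds 15 min at room temperature; reaction started with fluorescent substrate (50 nM final) and read kinetically at 0 and 10 min.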
The depositor's hits bear a star; ? = inconclusive; nt = no result shown; ! = not confirmed by another sample; [ ] = dose if it differs, or a comment. Compounds with a hit are over-represented: about 2.4% of the library has one in this group of screens. The call rests on the fitted dose curve; in most records, active means well fitted curve in the direction sought with a large enough effect; inconclusive means small, poorly fitted or top-dose-only effect, or another doubt; inactive means no such curve, though single readings can be large; an effect the other way counts as inactive or inconclusive. Potency means the concentration at half of the fitted maximal effect.

SMILES	POLK inh	WRN inhibitor	Pol beta inh	FEN1 inhibitor	POLI inh	Pol eta inh
COc1ccc(-c2cn3c(n2)sc2cc(C(=O)NCCC4=CCCCC4)ccc23)cc1	-17%	nt	-1%	-2%	31%	-21%
S=c1[nH]nc(-c2ccccn2)n1/N=C/c1c(Cl)cccc1Cl	-4%	-24%	25%	5%	98%	-6%
CC(OC(=O)c1ccccc1OCCOc1ccccc1)C(=O)Nc1ccc(Br)cc1 (configuration not stated)	-8%	nt	nt	-22%	7%	nt
O=C(O)Cn1cnc2scc(-c3cccs3)c2c1=O	-25%	-16%[57.1 µM]	20µM*	-9%	?	20µM*
CC(=O)Oc1ccc(C(=O)Nc2cccc(-c3nnc(-c4ccco4)o3)c2)cc1	-15%	-32%	20µM*	-1%	58%	-14%
COc1cccc(OC)c1-c1cc(C(=O)NC2(C(=O)O)C3CC4CC(C3)CC2C4)nn1-c1ccc(C(=O)N(C)CCCN(C)C)cc1C(C)C (configuration not stated)	-10%[12 µM]	nt	nt	nt	nt	nt
CCc1ccc(C(=O)c2cn(CC(=O)Nc3ccc4c(c3)OCO4)c3ccc(Cl)cc3c2=O)cc1	-6%	nt	2%	-2%	44%	-9%
CCc1ccc(/C=C2/SC(=S)NC2=O)cc1	-2%[60.1 µM]	nt	nt	-3%[57.1 µM]	nt	nt
COc1cc(OC)c2c(O)c3c(c(-c4c5c(c(O)c6c(OC)cc(OC)cc46)CO[C@@H](C)[C@H]5O)c2c1)[C@H](O)[C@H](C)OC3	40µM*	50µM*	35µM*	?	?	20µM*
CCOc1cccc(CNn2cnnc2)c1OCc1ccccc1Cl	-4%	-8%	8%	-2%	-9%	2%
O=C(COC(=O)c1ccc(Br)o1)NCCc1ccccc1	-9%	8%	-5%	-3%	23%	-11%
COc1ccc(-c2cc3nc4ccccc4n3c(N)c2C#N)cc1	-6%	-8%	4µM*	-20%	20%	-10%
CC1CCN(S(=O)(=O)c2ccc3[nH]c(=O)c(=O)[nH]c3c2)CC1	-18%	5%	24%	3%	3%[58.9 µM]	-12%
O=C(Nc1ccc(C2=NCCN2)cc1)c1ccc(C(=O)Nc2ccc(C3=NCCN3)cc2)c(Cl)c1	?	?	0.89µM*	50µM*	?	-16%
Cc1sc2nc3c4ccccc4c(NCc4ccco4)nn3c(=O)c2c1C	-19%	?	11µM*	-21%	-1%	?
Cc1ccc(S(=O)(=O)/N=C2/C=C(Sc3ncn[nH]3)C(=O)c3ccccc32)cc1	-35%	32µM*	?	50µM*	1.1µM*	3.5µM*
NC(=O)CN1CCN(C(=O)NC2CCCCC2)CC1	22%	-1%	32µM*	29%	12%	-9%
Oc1cc(O)c2c(c1)O[C@H](c1ccc(O)c(O)c1)[C@H](O)C2	89µM*!	-6%	3%	15%	89µM*	-6%
O=C(NCCc1ccccc1)c1ccc(=O)oc1	-10%	15%	19%	-2%	8%	-5%
Cc1ccc(C=C2C=C(c3ccccc3)OC2=O)cc1	nt	2%	nt	nt	nt	3%
Cc1ccc(NC(=O)c2ccc(Nc3c([N+](=O)[O-])cc([N+](=O)[O-])cc3[N+](=O)[O-])cc2)cc1	-32%	?	?	-21%	20µM*	?
COc1ccc(O)c(/C=N/NC(=O)c2ccc(CSc3nc(C)cc(C)n3)cc2)c1	?	?	25µM*	-11%	?	?
O=C(Nc1ccccc1N1CCOCC1)c1cc(-c2ccco2)nc2ccccc12	-41%	-15%	14µM*	-11%	?	?
O=[N+]([O-])c1ccc(CS(=O)c2ccccc2)cc1 (configuration not stated)	-1%	-3%	nt	-2%	9%	-1%
O=c1[nH]c(=S)[nH]c2c1[C@H](CCc1cccc(Cl)c1)O[C@H](C1CCCC1)C2	nt	0%	nt	nt	nt	nt
SMILES	POLK inh	WRN inhibitor	Pol beta inh	FEN1 inhibitor	POLI inh	Pol eta inh
O=C(/C=C/c1ccco1)OCc1nnc(-c2ccccc2)o1	-34%	-18%	22µM*	1%	79µM*	24%
CCC(=O)N(CCC(c1ccco1)C(C)C)Cc1ccccc1 (configuration not stated)	-8%	-9%	3%	15%	137%	-22%
O=C(NCCc1ccccc1)c1cccc(Br)n1	-10%	nt	nt	nt	nt	nt
COc1cc(C2Nc3cccc4cccc(c34)N2)ccc1OC(C)=O	-19%	-30%	-22%	40µM*	?	14µM*
Cc1ccccc1C(=O)Nc1nnc(SCc2cc(=O)c3c(C)ccc(C)c3[nH]2)s1	-15%[60.1 µM]	nt	2%	11%	-16%	-23%
COc1ccc2c(=O)c3c(=O)n(Cc4ccco4)c(-c4ccccc4)nc3oc2c1	-10%	-8%	-12%	-7%	1%	4%
Cc1ccc(S(=O)(=O)ON2C(=O)c3ccccc3C2=O)c(C)c1	2%	45µM*	4%[57.1 µM]	?	112%	-19%
CCN1CCN(c2cc(N3CCN(C(=O)c4ccco4)CC3)c3c4c(onc24)-c2ccccc2C3=O)CC1	-17%	152%	-2%	?	28µM*	-12%
O=c1c2c([N+](=O)[O-])cc([N+](=O)[O-])cc2sn1Cc1ccccc1	7%	20µM*	21%	?	59%	-19%
CC(C)(C)n1ncc2c(=O)n(Cc3c(F)cc(Cl)cc3F)cnc21	-19%	nt	nt	-16%	15%	nt
Cc1[nH][nH]c(=O)c1C(c1ccc(-c2ccc(Cl)c(Cl)c2)o1)c1c(C)[nH][nH]c1=O	1%	0%	-13%	-22%	3.5µM*	?
CCOC(=O)C1CCN(C(=O)CCc2nnc3ccc(N4CCC(C)CC4)nn23)CC1	6%	5%	39%	7%	34%	-11%
CC(=O)c1ccc(S(=O)(=O)N2CCNC(=O)C2)cc1	-25%	2%[11.6 µM]	nt	1%	?	22µM*
CC(C)CCOc1ccc(C(CC(N)=O)C(=O)O)cc1 (configuration not stated)	-2%	-1%	12%	-9%	6%	-14%
COc1ccc(NC(=O)C[C@H]2C(=O)N(c3ccccc3)C[C@@H]2C)cc1	nt	8%	nt	nt	nt	-17%
C#CCNC(=O)C[C@@H]1C[C@@]2(C(=O)OCC)CCC=C2N(Cc2ccco2)C1=O	nt	-16%	nt	nt	nt	nt
Cc1cc2c(n1-c1ccc(C(=O)O)cc1)CCCCC2	nt	nt	2.5µM*	nt	nt	nt
CCCSc1oc(-c2ccco2)nc1S(=O)(=O)c1ccc(Cl)cc1	-18%	nt	-19%	-10%	?	-5%
Cc1ccc(N2C(=O)c3cccc4c(N)ccc(c34)C2=O)c2cccnc12	?	?	?	?	79µM*	?
COc1ccc(OC)c(-n2c(C)nc3cc(C(=O)O)ccc32)c1	-5%	-5%[57.1 µM]	17%	-14%	-5%	79µM*
CC(C)N=c1scc(-c2cccs2)n1/N=C/c1ccc(O)c(O)c1O	?	?	2.2µM*	-19%	?	?
